Growth inhibition, inhibition and outcome data for 20 molecules are collected here from PubChem BioAssay.

As a reminder, the inhibition is the change of the read-out against control, counted positive when it falls.

Assay [1] can be described thus: antimalarial activity against Dd2 strain (AID 2302;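 active = growth inhibition above 50% at the single 2 µM test dose, taken to imply half-maximal potency below 2 µM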;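 note: 0% = DMSO untreated growth and 100% = chloroquine plus artemisinin killed control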). As to conditions: P. falciparum Dd2 in RBCs, LDH growth readout, 72 h; at 2 µM; active compounds read high.
A short description of assay [2]: human hepatoma cell viability loss – ATP luminescence, cytotoxicity control for P. falciparum antimalarial project, primary screen (AID 2303;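 active = inhibition above 50%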;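 note: 0% = DMSO wells and 100% = digitonin-killed cells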). The settings on record: HepG2 viability, 24-48 h, at 10 µM, active compounds read high.
In assay [3] the target is L-lactate dehydrogenase (Plasmodium falciparum (isolate CDC / Honduras)) (UniProt Q27743). Briefly: PfLDH activity inhibition – cell lysate, 3D7 strain, counter-screen for P. falciparum growth inhibition project (AID 2304).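 Note: 0% = vehicle and 100% = reference inhibitor.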 The settings on record: P. falciparum 3D7 crude extract, LDH APAD/NBT absorbance; at 2 µM; active compounds read high.
Assay [4] is described as follows: inhibition of 3D7 malaria parasite growth – strain 3D7 (AID 2306).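 Note: 0% = DMSO wells and 100% = chloroquine plus artemisinin control wells.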 As to conditions: P. falciparum 3D7 erythrocytic growth, LDH absorbance, 72 h; at 2 µM; active compounds read high.
Assay [5] concerns the target Calcium-dependent protein kinase 1 (Plasmodium falciparum (isolate 3D7)) (UniProt P62344). Briefly: PfCDPK1 kinase inhibitors, biochemical, TCAMS library (AID 1159585; cut-off not given, nearly all actives have IC50 up to about 0.98 µM;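 note: inhibitors leave more ATP so luminescence rises with inhibition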). As to conditions: recombinant PfCDPK1, Kinase-Glo ATP depletion luminescence. (In Kinase-Glo more light means more ATP remaining.)
Assay [6] concerns the target Plasmodium falciparum protein kinase 6 (PK6, PF3D7_1337100) (UniProt Q8IDW1). Briefly: PfPK6 kinase inhibitors, biochemical, TCAMS library (AID 1159586). As to conditions: recombinant PfPK6, Kinase-Glo ATP depletion luminescence.
The target of assay [7] is Protein kinase 7 (PK7), Plasmodium falciparum 3D7 (PF3D7_0213400) (UniProt Q7YTF7). As to the kind of experiment: inhibition of Plasmodium PK7 catalytic activity – biochemical, TCAMS antimalarial set, Kinase-Glo luminescence (AID 1159587). The settings on record: recombinant PfPK7, Kinase-Glo ATP depletion luminescence.
For assay [8], the target named is Calcium-dependent protein kinase 4 (Plasmodium falciparum (isolate 3D7)) (UniProt Q8IBS5). As to the kind of experiment: PfCDPK4 kinase inhibitors, biochemical, TCAMS library (AID 1159588; cut-off not given, nearly all actives have IC50 up to about 0.91 µM). As to conditions: recombinant PfCDPK4, Kinase-Glo ATP depletion luminescence.

The structures appear in SMILES notation. Unmarked numbers belong to inactive results. For some of these results: Entries with a potency or affinity are not part of this list. Active and inactive are the calls of the source. Unless noted, the rule behind the calls is not given here.

Sequence of Calcium-dependent protein kinase 1 (Plasmodium falciparum (isolate 3D7)) (P62344 whole entry, looked up): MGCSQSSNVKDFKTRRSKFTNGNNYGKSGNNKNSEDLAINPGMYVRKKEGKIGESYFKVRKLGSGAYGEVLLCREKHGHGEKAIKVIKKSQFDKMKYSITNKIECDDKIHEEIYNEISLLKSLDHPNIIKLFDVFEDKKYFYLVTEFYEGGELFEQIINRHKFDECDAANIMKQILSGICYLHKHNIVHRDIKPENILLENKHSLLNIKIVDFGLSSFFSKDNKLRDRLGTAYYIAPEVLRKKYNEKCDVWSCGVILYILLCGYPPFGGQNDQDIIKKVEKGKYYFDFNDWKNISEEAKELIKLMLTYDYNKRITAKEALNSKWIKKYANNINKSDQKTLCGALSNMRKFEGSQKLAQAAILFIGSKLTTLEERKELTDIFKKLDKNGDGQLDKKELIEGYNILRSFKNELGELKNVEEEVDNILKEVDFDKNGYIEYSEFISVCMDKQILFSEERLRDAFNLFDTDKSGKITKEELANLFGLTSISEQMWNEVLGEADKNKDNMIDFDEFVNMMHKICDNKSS
Sequence of Plasmodium falciparum protein kinase 6 (PK6, PF3D7_1337100) (Q8IDW1 1-305): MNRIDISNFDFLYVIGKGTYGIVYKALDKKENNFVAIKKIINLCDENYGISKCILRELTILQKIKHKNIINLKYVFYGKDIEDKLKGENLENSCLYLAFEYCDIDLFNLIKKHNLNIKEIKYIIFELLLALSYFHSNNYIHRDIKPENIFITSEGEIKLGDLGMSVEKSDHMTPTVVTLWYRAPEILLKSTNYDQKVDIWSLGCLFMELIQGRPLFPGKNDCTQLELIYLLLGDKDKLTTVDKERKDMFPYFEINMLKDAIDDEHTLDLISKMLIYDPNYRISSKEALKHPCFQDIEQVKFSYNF
Sequence of Protein kinase 7 (PK7), Plasmodium falciparum 3D7 (PF3D7_0213400) (Q7YTF7 1-343): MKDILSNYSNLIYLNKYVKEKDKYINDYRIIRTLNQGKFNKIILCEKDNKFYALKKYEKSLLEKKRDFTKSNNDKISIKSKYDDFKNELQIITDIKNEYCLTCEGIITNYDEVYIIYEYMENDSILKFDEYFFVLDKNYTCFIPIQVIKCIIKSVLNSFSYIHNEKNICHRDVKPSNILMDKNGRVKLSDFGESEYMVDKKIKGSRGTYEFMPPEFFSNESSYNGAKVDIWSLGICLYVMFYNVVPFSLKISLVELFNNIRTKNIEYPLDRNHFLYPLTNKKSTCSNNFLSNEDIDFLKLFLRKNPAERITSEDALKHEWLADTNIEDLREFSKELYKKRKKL
Sequence of L-lactate dehydrogenase (Plasmodium falciparum (isolate CDC / Honduras)) (Q27743 whole entry, looked up): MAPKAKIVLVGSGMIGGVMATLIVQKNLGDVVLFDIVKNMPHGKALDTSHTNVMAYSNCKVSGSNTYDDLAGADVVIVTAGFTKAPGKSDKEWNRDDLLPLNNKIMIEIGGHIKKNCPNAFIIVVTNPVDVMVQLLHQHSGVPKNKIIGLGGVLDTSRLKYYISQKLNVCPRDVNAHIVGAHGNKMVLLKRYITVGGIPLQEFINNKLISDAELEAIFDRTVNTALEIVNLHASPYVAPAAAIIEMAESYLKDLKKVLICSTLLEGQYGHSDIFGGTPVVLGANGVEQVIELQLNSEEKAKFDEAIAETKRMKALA
Sequence of Calcium-dependent protein kinase 4 (Plasmodium falciparum (isolate 3D7)) (Q8IBS5 whole entry, looked up): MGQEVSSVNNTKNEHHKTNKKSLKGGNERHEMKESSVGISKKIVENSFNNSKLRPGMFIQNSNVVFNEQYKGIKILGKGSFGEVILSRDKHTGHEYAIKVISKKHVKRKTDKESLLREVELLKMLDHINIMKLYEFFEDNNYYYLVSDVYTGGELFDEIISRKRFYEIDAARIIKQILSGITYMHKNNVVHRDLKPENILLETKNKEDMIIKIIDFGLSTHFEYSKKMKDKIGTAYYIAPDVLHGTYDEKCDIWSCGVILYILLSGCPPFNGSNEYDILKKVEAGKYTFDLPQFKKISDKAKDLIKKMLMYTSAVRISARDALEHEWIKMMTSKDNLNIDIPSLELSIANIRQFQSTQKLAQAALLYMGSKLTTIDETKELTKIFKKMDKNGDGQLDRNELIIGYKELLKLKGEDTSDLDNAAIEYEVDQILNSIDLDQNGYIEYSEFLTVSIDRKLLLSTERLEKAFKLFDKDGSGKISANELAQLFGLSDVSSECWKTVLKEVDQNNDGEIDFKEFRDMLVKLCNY

`COc1ccccc1CNC(=O)C(=O)Nc1c(-c2ccccc2)[nH]c2ccccc12`: the growth inhibition in assay [1] is 91% (active); in assay [4], 99% (active). For the same molecule, the values for the inhibition in assay [2] and in assay [3] were 0% and -2%, respectively. Further, the result in assay [5], in assay [6], in assay [7] and in assay [8] was inactive.

Take `CCNc1cc(C(=O)N[C@@H](Cc2ccccc2)[C@H](O)CNCc2cccc(OC)c2)c(OC)c(N2CCCCS2(=O)=O)c1`: the growth inhibition in assay [1] was 96% (active); in assay [4], 97% (active). The inhibition in assay [2] is 11%; in assay [3], -8%. Also, the result in assay [5], in assay [6], in assay [7] and in assay [8] was inactive.

As for `CCOC(=O)C1=C(C)NC(Cn2ccnc2)=C(C(=O)OCC)C1c1ccc(C(C)(C)C)cc1` (stereo not given), the results for the growth inhibition in assay [1] and in assay [4] were 33% and 100% (active), respectively. Besides, the inhibition in assay [2] is 8%; in assay [3], -10%. Besides, the outcome in assay [5], in assay [6], in assay [7] and in assay [8] was inactive.

As to `COc1ccc(N2CCN(CCc3ccc(NC(=O)c4ccc([N+](=O)[O-])cc4)cc3)CC2)c(OC)c1`, the growth inhibition is 0% in assay [1] and 83% (active) in assay [4]. The inhibition in assay [2] was 45%; in assay [3] it was 1%. The result in assay [5], in assay [6], in assay [7] and in assay [8] was inactive.

Consider `Cc1cccc2[nH]c(-c3ccc(-c4cccc(NC(=O)CN5CCN(C)CC5)c4)s3)nc12`, for which the growth inhibition was 51% (active) in assay [1] and 96% (active) in assay [4]. Moreover, the inhibition is 7% in assay [2] and -3% in assay [3]. The result in assay [5], in assay [6], in assay [7] and in assay [8] was inactive.

With `CN1CCN(CCCN(Cc2cccc(-c3ccc(CNC4CCCC4)cc3)c2)C(=O)CCC2CCCC2)CC1`, the values for the growth inhibition in assay [1] and in assay [4] were 84% (active) and 97% (active), respectively. Moreover, the results for the inhibition in assay [2] and in assay [3] were 16% and -1%, respectively. In addition, the result in assay [5], in assay [6], in assay [7] and in assay [8] was inactive.

On to `CC(C)N1CCC(Oc2ccc(CN3CCN(C(c4ccccc4)c4ccc(Cl)cc4)CC3)cc2)CC1` (stereo not given), for which the growth inhibition in assay [1] is 46%; in assay [4], 97% (active). In addition, the results for the inhibition in assay [2] and in assay [3] were 44% and 4%, respectively. For the same molecule, the outcome in assay [5], in assay [6], in assay [7] and in assay [8] was inactive.

For the molecule `CCc1sc(N2CCN(C)CC2)nc1C(=O)Nc1ccc(F)cc1C(F)(F)F`, the growth inhibition was 98% (active) in assay [1] and 101% (active) in assay [4]. The inhibition in assay [2] was -1%; in assay [3], 5%. The outcome in assay [5], in assay [6], in assay [7] and in assay [8] was inactive.

Take `COc1ccc(C(=O)NCc2ccccc2-c2ccc(C(C)(C)C)cc2)cc1O`: the growth inhibition in assay [1] is 97% (active); in assay [4], 99% (active). Further, the inhibition in assay [2] is 10%; in assay [3], 1%. The outcome in assay [5], in assay [6], in assay [7] and in assay [8] was inactive.

As to `Cc1cnc(-c2ccc(NC(=O)N3CCc4cc5nccc(N6CCN7CCC[C@H]7C6)c5cc43)c3ccccc23)o1`, the growth inhibition in assay [1] is 45%; in assay [4], 100% (active). The inhibition in assay [2] was 12%; in assay [3], -1%. For the same molecule, the outcome in assay [5], in assay [6], in assay [7] and in assay [8] was inactive.

Regarding `CC1(C)N=C(N)N=C(N)N1OCCSc1ccc(Cl)c(Cl)c1`, the growth inhibition in assay [1] is 95% (active); in assay [4], 96% (active). Also, the inhibition in assay [2] is 65% (active); in assay [3], -1%. Moreover, the result in assay [5], in assay [6], in assay [7] and in assay [8] was inactive.

As for `CCCc1cc(NC2CCN(C)CC2)nc(Nc2ccc(C)cc2)n1`, the growth inhibition in assay [1] is 20%; in assay [4], 101% (active). Besides, the inhibition was 25% in assay [2] and -1% in assay [3]. Also, the outcome in assay [5], in assay [6], in assay [7] and in assay [8] was inactive.

As to `COc1ccc(Cc2cccc(C(C(=O)NCc3cc(Cl)cc(Cl)c3)N3CCN(C)CC3)c2)cc1` (stereo not given), the growth inhibition in assay [1] was 24%; in assay [4], 101% (active). Moreover, the results for the inhibition in assay [2] and in assay [3] were 8% and -9%, respectively. The outcome in assay [5], in assay [6], in assay [7] and in assay [8] was inactive.

For `COc1ccc(C(=C(C)CC(C)C(=O)O)c2ccccc2)cc1` (stereo not given), the values for the growth inhibition in assay [1] and in assay [4] were -2% and 95% (active), respectively. Moreover, the inhibition in assay [2] is 6%; in assay [3], -8%. The result in assay [5], in assay [6], in assay [7] and in assay [8] was inactive.

`N#Cc1ccc(Cn2ccc3c4c(N)nc(N)nc4ccc32)cc1`: the growth inhibition in assay [1] is 95% (active); in assay [4], 92% (active). Moreover, the inhibition is 64% (active) in assay [2] and 0% in assay [3]. Also, the result in assay [5], in assay [6], in assay [7] and in assay [8] was inactive.

Take `O=C(NCc1cccs1)[C@H](Cc1ccccc1)Nc1ccnc(NCCc2ccccc2)n1`: the growth inhibition in assay [1] was 59% (active); in assay [4] it was 85% (active). The inhibition in assay [2] is -1%; in assay [3] it was -2%. Further, the result in assay [5], in assay [6], in assay [7] and in assay [8] was inactive.

With `CC1CCN(c2nc(C(=O)Nc3ccc(F)cc3C(F)(F)F)c(C(C)C)s2)CC1`, the growth inhibition was 66% (active) in assay [1] and 101% (active) in assay [4]. Moreover, the inhibition in assay [2] was 5%; in assay [3], -5%. The outcome in assay [5], in assay [6], in assay [7] and in assay [8] was inactive.

Turning to `Fc1ccc2nc(-c3ccc(-c4cccc(CN5CCCCC5)c4)cc3)[nH]c2c1`, the growth inhibition in assay [1] was 101% (active); in assay [4], 100% (active). Further, the results for the inhibition in assay [2] and in assay [3] were 10% and -6%, respectively. Further, the result in assay [5], in assay [6], in assay [7] and in assay [8] was inactive.

For `O=C(NCCCNc1ccc2ccccc2n1)c1cc2c(Cl)cc(Cl)cc2[nH]1`, the growth inhibition in assay [1] and in assay [4] was 100% (active) each time. Further, the inhibition in assay [2] is 40%; in assay [3] it was 4%. Besides, the result in assay [5], in assay [6], in assay [7] and in assay [8] was inactive.

As for `CC(C)[C@H](NC(=O)c1ccc(O)c(-c2ccc(Cl)c(Cl)c2)c1)C(=O)NCCN1CCCC1`, the growth inhibition in assay [1] was 83% (active); in assay [4] it was 98% (active). Also, the inhibition in assay [2] and in assay [3] was 4% in each case. In addition, the result in assay [5], in assay [6], in assay [7] and in assay [8] was inactive.
